{"source": "PubChem BioAssay (NCI)", "note": "About 83,000 compounds went through this panel and 20% of them were active in at least one assay; those are over-represented in the sample as a whole.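 The test compound was applied at a single concentration to cells in 96-well plates for 48 hours, and percent growth was recorded.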 Values without a mark were called inactive. Calls of active or inactive are those of the source. How the source made its calls: active means growth percent below 10; inactive means the rest.", "data": [{"system": "HL-60(TB) leukemia", "test": "NCI-60 one-dose screen, 48 h (100 = growth as untreated, 0 = no growth, -100 = all killed)", "conditions": "10 µM unless noted", "values": [{"smiles": "Clc1cccc(/C=N/Nc2nc(N/N=C/c3cccc(Cl)c3Cl)nc(N3CCCCC3)n2)c1Cl", "growth": "106%"}, {"smiles": "NS(=O)(=O)c1cccc(Nc2nc(SCC(=O)c3ccc(Cl)cc3)nc3c2CCC3)c1", "growth": "111%"}, {"smiles": "CCCNNC(=O)c1ccc(-c2ccc(NC(=O)CCCCCCC(=O)N[C@H](C(=O)N3C[C@H](O)C[C@H]3C(=O)N[C@@H](C)c3ccc(-c4scnc4C)cc3)C(C)(C)C)cc2)cc1", "growth": "18.1%"}, {"smiles": "Brc1cccc(/C=N/Nc2nc(N/N=C/c3cccc(Br)c3)nc(N3CCOCC3)n2)c1", "growth": "-10.2% (active)"}, {"smiles": "CCNC(=O)Oc1ccc(/C(=C(/C)c2ccc(Cl)cc2)c2ccc(OCCN3CCCCCC3)cc2)cc1", "growth": "1.41% (active)"}, {"smiles": "NS(=O)(=O)c1ccc(Nc2nc(SCc3ccccc3)nc3ccccc23)cc1", "growth": "60.5%"}]}]}
